Results from paper PMC4336329 (PLoS ONE, 2015).
In all, about 310,000 compounds went through this assay and about 14,000 (4.5%) showed an effect of 50% or more. Effects have a minus sign here. Only a selection was taken, and strong results are over-represented in it overall.

The compounds below were run against human ether-à-go-go-related gene (hERG) potassium channel (human, UniProt Q12809) (assay: primary screen, population patch clamp on CHO cells stably expressing hERG; higher = less effect of the substance).
Chain of human ether-à-go-go-related gene (hERG) potassium channel (Q12809 whole entry, looked up): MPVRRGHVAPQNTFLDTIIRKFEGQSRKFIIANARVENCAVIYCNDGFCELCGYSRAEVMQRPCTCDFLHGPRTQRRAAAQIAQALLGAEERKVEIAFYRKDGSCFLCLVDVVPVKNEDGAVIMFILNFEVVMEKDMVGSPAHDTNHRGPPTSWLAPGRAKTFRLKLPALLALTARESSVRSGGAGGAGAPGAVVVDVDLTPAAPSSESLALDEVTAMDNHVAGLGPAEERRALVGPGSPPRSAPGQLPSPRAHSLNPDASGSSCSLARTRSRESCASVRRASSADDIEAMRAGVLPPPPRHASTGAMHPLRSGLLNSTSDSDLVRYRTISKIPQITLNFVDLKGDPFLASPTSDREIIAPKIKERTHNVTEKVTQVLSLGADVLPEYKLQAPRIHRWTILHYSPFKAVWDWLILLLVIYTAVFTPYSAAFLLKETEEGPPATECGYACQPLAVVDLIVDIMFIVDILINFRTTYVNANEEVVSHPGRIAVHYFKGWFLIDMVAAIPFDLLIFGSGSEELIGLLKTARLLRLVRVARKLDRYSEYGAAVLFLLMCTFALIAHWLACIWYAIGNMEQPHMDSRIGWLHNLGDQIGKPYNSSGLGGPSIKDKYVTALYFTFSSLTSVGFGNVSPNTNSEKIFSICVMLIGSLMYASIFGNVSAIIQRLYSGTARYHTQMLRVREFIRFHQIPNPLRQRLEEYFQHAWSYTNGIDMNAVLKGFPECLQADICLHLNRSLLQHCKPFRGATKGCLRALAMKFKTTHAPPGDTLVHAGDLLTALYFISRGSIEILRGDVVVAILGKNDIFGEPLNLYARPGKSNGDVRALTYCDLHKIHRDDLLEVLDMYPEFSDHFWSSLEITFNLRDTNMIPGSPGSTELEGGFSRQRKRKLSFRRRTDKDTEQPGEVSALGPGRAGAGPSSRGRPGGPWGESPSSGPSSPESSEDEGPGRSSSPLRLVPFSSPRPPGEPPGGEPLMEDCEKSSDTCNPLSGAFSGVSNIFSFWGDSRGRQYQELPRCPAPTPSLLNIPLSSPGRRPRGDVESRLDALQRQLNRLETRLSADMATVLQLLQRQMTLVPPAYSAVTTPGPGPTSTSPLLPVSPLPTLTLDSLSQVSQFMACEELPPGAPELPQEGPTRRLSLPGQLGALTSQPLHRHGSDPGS
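Also: peak tail current of the secondary pulse compared with the same well before compound.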

| SMILES | hERG current change (%, negative = inhibition) at 10uM [%] |
| --- | --- |
| O=C(Nc1nc2ccc(S(=O)(=O)N3CCCC3)cc2s1)C1CCCCC1 | 4.81 |
| COc1ccc(Nc2nnc(-c3ccc(C)cc3)c3ccccc23)cc1C(=O)N1CCCCC1 | -33.7 |
| CCOC(=O)C(=O)Nc1nc(-c2ccccc2)c(-c2ccccc2)o1 | -32.1 |
| O=C1NC(Cc2ccccc2)c2nc3ccccc3c(=O)n2-c2cc(Cl)ccc21 (centres unmarked) | 11.4 |
| Cc1nn(Cc2ccccc2Cl)c(C)c1C(=O)OCC(=O)N1CC(C)OC(C)C1 (centres unmarked) | 1.43 |
| CCCc1cc(NCCCN2CCOCC2)n2c(nc3ccccc32)c1C#N | -75.7 |
| O=c1[nH]c(CN2CCN(c3ccccc3)CC2)nc2ccccc12 | 1.55 |
| Cc1cc(C)nc(OC(C(=O)O)C(OCc2ccccc2)(c2ccccc2)c2ccccc2)n1 (centres unmarked) | 21.7 |
| Cc1onc(-c2ccccc2)c1C(=O)Nc1sccc1C#N | 7.27 |
| COc1ccc(C(=O)CN2CCN(c3cc(C)nc4ccccc34)CC2)cc1 | -68.8 |
| Cc1cccc(NC(=S)Nc2ccc3cn[nH]c3c2)c1 | 1.96 |
| COc1ccccc1OCC(=O)N(Cc1nc(-c2ccccc2)no1)C(C)C | -12 |
| COc1cc(/C=C/C(=O)NC(C)C2CC3CCC2C3)cc(OC)c1OC (centres unmarked) | 10.6 |
| CN(C)S(=O)(=O)c1cccc(NC(=O)c2cncc(Br)c2)c1 | -3.39 |
| COc1ccccc1C1CC(c2ccccc2)=NN1S(=O)(=O)c1ccccc1 (centres unmarked) | 12 |
| COc1cc(OC)c(OC)cc1CN1CCN(Cc2ccc(C(F)(F)F)cc2)CC1 | -42.3 |
| Cn1c(CN2CCCC2)nc2cc(NS(=O)(=O)c3ccc(Cl)cc3)ccc21 | -61.7 |
| CCOC(=O)c1c(CN2CCCCC2)oc2ccc(O)cc12.Cl | -54.3 |
| Cc1cc(C)n2nc(SCC(=O)Nc3ccccc3C)nc2n1 | 1.88 |
| CCOc1ccc(S(=O)(=O)NCCC(=O)N2CCN(c3ncccn3)CC2)cc1 | -8.57 |
| [N-]=[N+]=NC[C@H](Cc1ccccc1)N1CC[C@@H](OCc2ccccc2)CCC1=O | -13.3 |

| SMILES | hERG current change (%, negative = inhibition) at 10uM [%] |
| --- | --- |
| Cc1coc2cc3oc(=O)c(CCC(=O)N4C[C@H]5C[C@@H](C4)c4cccc(=O)n4C5)c(C)c3cc12 | -42.5 |
| Brc1cccc(CNCc2cccs2)c1 | -10.2 |
| c1ccc(-n2nnnc2CN2CCOCC2)cc1 | 14.8 |
| C=CCOc1cccc(C2C(C(=O)c3ccc(C)o3)=C(O)C(=O)N2c2nccs2)c1 (centres unmarked) | 7.99 |
| Cc1ccc(Cn2c(CN(C)Cc3ccccc3)nc3c2c(=O)n(C)c(=O)n3C)cc1 | -21.5 |
| Cc1ccccc1NC(=S)/C(=C(\[O-])c1ccc(C)c([N+](=O)[O-])c1)[n+]1ccccc1 | -1.7 |
| COc1ccccc1-c1csc(NC(=O)c2cc(-c3cccs3)nc3ccccc23)n1 | 8.88 |
| O=C(CCC(=O)N1CCN(c2ccc(F)cc2)CC1)N1CCN(c2ccc(F)cc2)CC1 | -43.9 |
| COc1ccc(N2C(=O)CCC(C(=O)N3CCN(c4ccccn4)CC3)C2c2ccc(F)cc2)cc1 (centres unmarked) | -48.2 |
| COc1ccc(-c2cc(=NC(CC(C)C)C(=O)O)c3cc(C)ccc3o2)cc1 (centres unmarked) | -56.5 |
| CC(C)c1ccc(/C=N/NC(=O)C(=O)NCCCN2CCOCC2)cc1 | -20.6 |
| COc1ccccc1CNC(=S)Nc1ccc2nc(N3CCN(C)CC3)cc(C)c2c1 | -1.77 |
| CCOC(=O)CSc1nc2sc3c(c2c(=O)n1-c1ccc(OC)cc1)CCN(C)C3 | -5.76 |
| C=CCNC(=O)c1ccc(Cl)cc1Cl | 11.8 |
| COc1ccc(Nc2nc(N)nc(CN(C)C3CCCCC3)n2)cc1 | -57.5 |
| CCN1CCN(c2c(Cl)cccc2NC(=O)c2cccs2)CC1 | -73.8 |
| Cc1ccc(OCCCCN2CCCCC2)c(Br)c1.O=C(O)C(=O)O | -62.6 |
| c1coc(-c2cc(C3CCNCC3)[nH]n2)c1 | 15.5 |
| CCC1CCCCN1c1nc(-c2ccncc2)nc2ccccc12 (centres unmarked) | -42.5 |
| Cc1nn(-c2ccccc2)c2c1C(c1ccc(Cl)cc1)N(c1ccccc1)C(=O)N2 (centres unmarked) | -64.6 |
